These results are taken from PubChem BioAssay (NCI).

Assay in all cases: NCI-60 one-dose screen, 48 h (100 = growth as untreated, 0 = no growth, -100 = all killed)
The test system of one assay is HT29 colon. As to conditions: 10 µM unless noted.
In the next assay the test system is U251 CNS. As to conditions: 10 µM unless noted.
Another assay deals with PC-3 prostate. As to conditions: 10 µM unless noted.
The test system of a further assay is UACC-62 melanoma. As to conditions: 10 µM unless noted.
The test system of a further assay is LOX IMVI melanoma. As to conditions: 10 µM unless noted.
The subject of another assay is SK-MEL-28 melanoma. The following applies: 10 µM.
A further assay concerns SK-MEL-2 melanoma. As to conditions: 10 µM unless noted.
The next assay has as its system EKVX NSCLC. The following applies: 10 µM unless noted.
The test system of the next assay is SN12C renal. The following applies: 10 µM unless noted.
The next assay concerns UO-31 renal. The following applies: 10 µM unless noted.
A further assay has as its system TK-10 renal. The following applies: 10 µM unless noted.
The test system of the next assay is ACHN renal. The following applies: 10 µM unless noted.
A further assay concerns CAKI-1 renal. As to conditions: 10 µM unless noted.
Another assay relates to CCRF-CEM leukemia. As to conditions: 10 µM unless noted.
In a further assay the test system is MOLT-4 leukemia. The following applies: 10 µM unless noted.
The next assay has as its system SR leukemia. As to conditions: 10 µM unless noted.
The subject of the next assay is SNB-19 CNS. The following applies: 10 µM unless noted.
The subject of a further assay is SNB-75 CNS. The following applies: 10 µM unless noted.
Another assay has as its system A498 renal. The following applies: 10 µM unless noted.
The next assay has as its system SK-MEL-5 melanoma. The following applies: 10 µM unless noted.

This is part of a sample that, as a whole, favours compounds with a hit. Of some 83,000 tested, about 20% had one in any assay.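 Percent growth is the endpoint: 0 to 100 indicates growth inhibition (40 means 60% inhibition), 0 means no net growth, and negative values indicate cell death.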 Unmarked numbers belong to inactive results. Calls of active or inactive are those of the source. Rule for the calls: active = growth percent below 10; inactive = the rest.

With `Cc1c(-c2csc(-n3nc(C(F)(F)F)cc3C(F)(F)F)n2)no[n+]1[O-]`, the growth was 99.2% in the assay on HT29 colon; 104% in the assay with U251 CNS; 98.6% in the assay with PC-3 prostate; 89.5% in the assay with UACC-62 melanoma; 99% in the assay on LOX IMVI melanoma; 102% in the assay on SK-MEL-28 melanoma. Moreover, the growth in the assay with SK-MEL-2 melanoma is 99.4%; in the assay on EKVX NSCLC it was 69.6%; in the assay with SN12C renal, 95.7%; in the assay on UO-31 renal, 85.8%; in the assay with TK-10 renal, 118%; with ACHN renal it was 107%. The growth with CAKI-1 renal is 87.6%; in the assay on CCRF-CEM leukemia it was 95.7%; with MOLT-4 leukemia, 87.3%; with SR leukemia, 91.1%.
Regarding `O=C(CN1C=NC2C(N3CCOCC3)=NC=NC21)c1cccc2ccccc12` (configuration not stated), the growth was 111% with HT29 colon; 96.7% in the assay with SNB-19 CNS; 101% in the assay with U251 CNS; 85.2% in the assay with PC-3 prostate; 85.5% in the assay on UACC-62 melanoma; 91.9% in the assay on LOX IMVI melanoma. The growth in the assay on SK-MEL-28 melanoma was 109%; in the assay on SK-MEL-2 melanoma, 99%; in the assay with EKVX NSCLC, 86.5%; in the assay on SN12C renal it was 95.5%; in the assay with UO-31 renal, 71.6%; with TK-10 renal, 130%. For the same compound, the growth is 97.8% with ACHN renal; 73.1% in the assay on CAKI-1 renal; 104% in the assay with CCRF-CEM leukemia; 93.3% in the assay with MOLT-4 leukemia; 85.1% in the assay on SR leukemia.
On to `CN1C(=O)N(C)C2Nn3c(s/c(=C\c4ccc(Cl)cc4Cl)c3=O)=NC21` (configuration not stated), for which the growth in the assay with HT29 colon was 37%; in the assay on SNB-19 CNS, 64%; with U251 CNS, 61.4%; with PC-3 prostate, 38.9%; in the assay with UACC-62 melanoma, 47.1%; in the assay with SK-MEL-28 melanoma it was 62.1%. The growth with SK-MEL-2 melanoma is 89.2%; with EKVX NSCLC, 65.1%; in the assay on SN12C renal, 75.6%; in the assay with UO-31 renal it was 62%; in the assay on TK-10 renal it was 117%; with ACHN renal, 56.6%. Moreover, the growth with CAKI-1 renal was 48.4%; with CCRF-CEM leukemia it was 49%; in the assay with MOLT-4 leukemia, 64.1%; with SR leukemia it was 35.9%.
On to `S=C1NC2(c3ccccc3)CCC(=S)N2c2ccccc21` (configuration not stated), for which the growth was 105% in the assay with HT29 colon; 97.6% with SNB-19 CNS; 95% with U251 CNS; 96.7% in the assay with PC-3 prostate; 92% in the assay on UACC-62 melanoma; 99.7% in the assay with LOX IMVI melanoma. For the same compound, the growth is 114% in the assay on SK-MEL-28 melanoma; 97.1% in the assay with SK-MEL-2 melanoma; 100% in the assay with EKVX NSCLC; 96.8% with SN12C renal; 86.2% in the assay on UO-31 renal; 124% in the assay on TK-10 renal. Moreover, the growth was 108% with ACHN renal; 78.7% in the assay with CAKI-1 renal; 101% in the assay with CCRF-CEM leukemia; 97.5% with MOLT-4 leukemia; 92.9% in the assay on SR leukemia.
In the case of `CCN1C(=O)N(CC)C2C1NN=c1s/c(=C3\C(=O)N(CC(C)(C)C)c4ccccc43)c(=O)n12` (configuration not stated), the growth is 6.57% (active) in the assay with HT29 colon; 33.1% with SNB-19 CNS; 21% with U251 CNS; 20.8% in the assay on PC-3 prostate; 36.1% with UACC-62 melanoma; 38.7% with LOX IMVI melanoma. The growth with SK-MEL-28 melanoma is 64%; in the assay with SK-MEL-2 melanoma, 53.6%; in the assay with EKVX NSCLC it was 49.6%; with SN12C renal, 32.6%; with UO-31 renal it was 38.9%; in the assay on TK-10 renal, 84.3%. Further, the growth in the assay with ACHN renal was 40.7%; in the assay with CAKI-1 renal, 38.5%; with CCRF-CEM leukemia it was 10.2%; in the assay on MOLT-4 leukemia, 16.3%; in the assay with SR leukemia, 6.48% (active).
With `O=C(N=Nc1c(O)[nH]c2ccccc12)c1oc2ccccc2c1CN1CCN(c2ccccc2)CC1`, the growth in the assay on HT29 colon is 15.8%; in the assay with SNB-19 CNS, 18.6%; with U251 CNS, -22.2% (active); with PC-3 prostate it was -22.2% (active); in the assay on UACC-62 melanoma it was 4.02% (active); with LOX IMVI melanoma it was 2.72% (active). Moreover, the growth with SK-MEL-28 melanoma is -31.8% (active); in the assay on SK-MEL-2 melanoma it was 72.9%; in the assay on EKVX NSCLC, 4.35% (active); in the assay with SN12C renal, 11.5%; in the assay with UO-31 renal it was -52.2% (active); with TK-10 renal, -45.1% (active). The growth was -85.2% (active) in the assay on ACHN renal; 32.9% in the assay on CAKI-1 renal; 19.7% in the assay with CCRF-CEM leukemia; 30.7% in the assay with MOLT-4 leukemia; 1.67% (active) in the assay with SR leukemia.
In the case of `CC(=O)SC1CC(=O)C=C2CCC3C4CCC(=O)OC4(C)CCC3C21C` (configuration not stated), the growth with HT29 colon is 101%; in the assay on SNB-75 CNS, 84.2%; in the assay with U251 CNS it was 99.4%; in the assay on PC-3 prostate it was 94%; in the assay on LOX IMVI melanoma, 97.8%; with SK-MEL-28 melanoma, 120%. Further, the growth in the assay with SK-MEL-2 melanoma is 106%; in the assay on UO-31 renal it was 87%; in the assay on TK-10 renal, 93.8%; in the assay with ACHN renal, 106%; in the assay on A498 renal, 101%; in the assay with CCRF-CEM leukemia, 101%. Also, the results for the growth in the assay on MOLT-4 leukemia and with SR leukemia were 105% and 111%, respectively.
As to `COc1cc2nc(-c3cccc4cccnc34)nc(NC3CCN(Cc4ccccc4)CC3)c2cc1OC`, the growth was -87.2% (active) with HT29 colon; -87.8% (active) in the assay on SNB-75 CNS; -78.4% (active) in the assay with U251 CNS; -84.4% (active) with PC-3 prostate; -96.8% (active) in the assay with SK-MEL-5 melanoma; -82.3% (active) with UACC-62 melanoma. Besides, the growth was -76.9% (active) with SK-MEL-28 melanoma; -77.8% (active) in the assay with SK-MEL-2 melanoma; -82.4% (active) in the assay with SN12C renal; -83% (active) with UO-31 renal; -88.7% (active) in the assay with TK-10 renal; -94.5% (active) in the assay with ACHN renal. Also, the growth is -88.3% (active) with CAKI-1 renal; -72.2% (active) in the assay on A498 renal; -30.1% (active) in the assay with CCRF-CEM leukemia; -32.4% (active) in the assay on MOLT-4 leukemia; -7.18% (active) in the assay with SR leukemia.
`CC1=NCC2NC(=O)NC(C)=C12` (configuration not stated): the growth is 108% in the assay on HT29 colon; 98.9% with SNB-19 CNS; 103% with U251 CNS; 93.9% in the assay on PC-3 prostate; 95.2% in the assay with UACC-62 melanoma; 101% with LOX IMVI melanoma. In addition, the growth is 114% in the assay on SK-MEL-28 melanoma; 101% in the assay on SK-MEL-2 melanoma; 100% in the assay with EKVX NSCLC; 99.2% with SN12C renal; 95.9% with TK-10 renal; 109% in the assay with ACHN renal. Also, the growth in the assay on CAKI-1 renal was 92.8%; in the assay with CCRF-CEM leukemia it was 99.7%; with MOLT-4 leukemia, 107%; in the assay with SR leukemia, 104%.
